From PubChem BioAssay
Calls of active or inactive are those of the source. Unless noted, no rule for the calls is given here.

Columns and labels:
[1] = HepG2 liver cancer cell viability effects, profiling panel, resazurin fluorescence, 24 h, PK04 Diversity Set (AID 1172); details: higher = more signal
[2] = basal S. cerevisiae growth modulation, no modifier, primary screen, OD600, strain BY4716, 24 h, basal condition (AID 1173); details: OD600, 24 h, higher = more signal, called active from +8 up or from −8 down
[3] = MM1S myeloma cell viability, profiling panel, resazurin fluorescence, basal, 24 h, PK04 Diversity Set (AID 1174); details: higher = more signal, called active from +8 up or from −8 down;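 also: MM1S multiple myeloma cell line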
[4] = target: Dihydroorotate dehydrogenase (quinone), mitochondrial (Plasmodium falciparum (isolate 3D7)) (UniProt Q08210); assay: PfDHODH enzyme inhibitors, primary screen, biochemical, C-terminal His tag, absorbance 600 nm (AID 1175); details: DCIP absorbance 600 nm, higher = more signal, called active from +8 up or from −8 down;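 also: recombinant parasite enzyme with a five histidine tag at its C terminus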
[5] = P. aeruginosa biofilm formation inhibitors, primary screen, strain PAO1, LB-PBS medium, absorbance 600 nm (AID 1176); details: P. aeruginosa PAO1 growth/biofilm, A600, 12 h; higher = more signal
[6] = S. cerevisiae RM11-1a growth modifiers, primary screen, strain RM11-1a, OD600, basal, 24 h (AID 1177); details: OD600, 24 h, higher = more signal, called active from +8 up or from −8 down;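 also: cultures grown under basal conditions with no added stressor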
[7] = E. coli acrAB mutant growth effects, primary screen, E. coli filamentation inducers, strain DRC39, OD650, 24 h (AID 1178); details: higher = more signal, called active from +8 up or from −8 down;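 also: growth measured as culture turbidity by optical density at 650 nm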
[8] = E. coli acrAB mutant growth effects, primary screen, E. coli filamentation inducers, strain DRC39, OD650, 48 h (AID 1179);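 also: screen aims at cell division blockers that make cells filament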; details: E. coli DRC39 delta-acrAB growth, higher = more signal, called active from +8 up or from −8 down
[9] = RPMI8226 myeloma cell viability, profiling panel, resazurin fluorescence, basal, 24 h, PK04 Diversity Set (AID 1180); details: higher = more signal;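 also: RPMI8826 multiple myeloma cell line at 5000 cells per well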
[10] = target: E3 ubiquitin-protein ligase XIAP (Homo sapiens) (UniProt P98170); assay: XIAP binders, primary screen, biophysical, small-molecule microarray, fluorescence 635 nm (AID 1181); details: small-molecule microarray binding, higher = more signal;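 also: score merges 667 nm emission and signal to noise over triplicate slides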
[11] = system: XIP peptide (Xip251-270) binding; assay: small-molecule binders of XIP peptide, primary screen, biochemical, small-molecule microarray, fluorescence 635/667 nm, 0.1 µg/mL protein (AID 1182); details: fluorescent protein binding, 635 nm, higher = more signal, called active from +8 up or from −8 down
XIP peptide (Xip251-270) = assay: small-molecule binders of XIP peptide, primary screen, biochemical, small-molecule microarray, fluorescence 635/667 nm, 0.5 µg/mL protein (AID 1183); details: small-molecule microarray binding, fluorescence 635 nm; higher = more signal
[12] = Plasmodium falciparum growth inhibition, primary screen, strain 3D7, DAPI fluorescence, 100 nL (AID 1184);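 also: parasites grown inside human red blood cells in medium with human serum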; details: P. falciparum 3D7 growth, 3 d, higher = more signal
[13] = target: Homeobox protein Hox-A13 (Mus musculus) (UniProt Q62424); assay: inhibitors of HoxA13-DNA binding, primary screen, biochemical, fluorescence polarization, labeled oligonucleotide (AID 1185); details: 15 min, higher = more signal, called active from +8 up or from −8 down
[14] = inhibitors of hydroxyurea-induced Chk1 phosphorylation, primary screen, imaging, HeLa, phospho-Chk1 antibody, percent positive cells (AID 1186); details: hydroxyurea-induced phospho-Chk1 immunofluorescence imaging, higher = more signal
[15] = inhibitors of hydroxyurea-induced Chk1 phosphorylation, primary screen, imaging, HeLa, phospho-Chk1 nuclear intensity (AID 1187); details: hydroxyurea-induced phospho-Chk1 immunofluorescence imaging, higher = more signal

Chain of E3 ubiquitin-protein ligase XIAP (Homo sapiens) (P98170 whole entry, looked up): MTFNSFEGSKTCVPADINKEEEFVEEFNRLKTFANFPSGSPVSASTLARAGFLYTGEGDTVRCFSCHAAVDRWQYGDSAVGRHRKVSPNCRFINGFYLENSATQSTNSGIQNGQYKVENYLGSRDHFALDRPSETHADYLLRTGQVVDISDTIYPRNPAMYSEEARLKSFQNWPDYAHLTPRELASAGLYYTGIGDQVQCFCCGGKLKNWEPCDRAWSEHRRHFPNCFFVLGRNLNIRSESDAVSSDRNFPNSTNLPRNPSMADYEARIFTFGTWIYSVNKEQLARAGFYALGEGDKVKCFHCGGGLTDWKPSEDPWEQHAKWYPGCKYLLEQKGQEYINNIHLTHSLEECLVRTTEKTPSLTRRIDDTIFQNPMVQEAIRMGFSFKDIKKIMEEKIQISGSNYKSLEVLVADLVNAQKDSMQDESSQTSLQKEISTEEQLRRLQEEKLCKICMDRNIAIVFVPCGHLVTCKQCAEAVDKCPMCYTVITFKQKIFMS
Chain of Homeobox protein Hox-A13 (Mus musculus) (Q62424 whole entry, looked up): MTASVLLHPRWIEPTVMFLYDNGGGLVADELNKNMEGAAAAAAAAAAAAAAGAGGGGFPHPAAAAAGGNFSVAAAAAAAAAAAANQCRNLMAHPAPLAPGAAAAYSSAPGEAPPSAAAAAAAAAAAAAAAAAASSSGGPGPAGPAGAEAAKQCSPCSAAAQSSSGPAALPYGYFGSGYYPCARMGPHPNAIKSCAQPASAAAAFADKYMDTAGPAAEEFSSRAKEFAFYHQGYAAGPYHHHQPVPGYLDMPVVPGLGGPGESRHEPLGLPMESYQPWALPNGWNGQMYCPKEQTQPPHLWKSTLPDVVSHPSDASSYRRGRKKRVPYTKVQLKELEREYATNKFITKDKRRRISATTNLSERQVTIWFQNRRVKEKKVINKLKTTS
Chain of Dihydroorotate dehydrogenase (quinone), mitochondrial (Plasmodium falciparum (isolate 3D7)) (Q08210 whole entry, looked up): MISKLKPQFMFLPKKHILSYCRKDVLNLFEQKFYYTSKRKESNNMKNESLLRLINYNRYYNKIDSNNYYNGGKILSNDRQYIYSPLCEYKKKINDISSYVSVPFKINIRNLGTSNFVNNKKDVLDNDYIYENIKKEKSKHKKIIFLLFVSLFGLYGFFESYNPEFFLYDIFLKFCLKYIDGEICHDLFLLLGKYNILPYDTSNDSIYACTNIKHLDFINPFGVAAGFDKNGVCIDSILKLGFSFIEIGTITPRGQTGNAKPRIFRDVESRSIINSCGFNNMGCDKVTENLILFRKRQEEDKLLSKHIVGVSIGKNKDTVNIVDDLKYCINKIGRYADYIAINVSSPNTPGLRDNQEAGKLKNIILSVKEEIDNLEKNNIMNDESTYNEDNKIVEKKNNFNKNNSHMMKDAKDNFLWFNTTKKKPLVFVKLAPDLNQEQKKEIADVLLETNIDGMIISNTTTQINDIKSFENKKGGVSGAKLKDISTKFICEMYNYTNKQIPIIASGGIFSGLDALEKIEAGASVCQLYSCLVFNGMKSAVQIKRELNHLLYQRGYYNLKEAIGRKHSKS

Compound | z-score [1] | z-score [2] | z-score [3] | composite z-score [4] | z-score [5] | z-score [6] | z-score [7] | z-score [8] | z-score [9] | composite z-score [10] | composite z-score [11] | composite z-score (XIP peptide (Xip251-270)) | z-score [12] | z-score [13] | z-score [14] | z-score [15]
C=CC[C@]1(C(=O)NCC(O)CO)COC(c2ccc(OCCCO)cc2)=N1 (stereo partly drawn) | -0.25 | 0.369 (inactive) | -0.772 (inactive) | 0.233 (inactive) | 2.29 (inactive) | 1.33 (inactive) | -0.34 (inactive) | -0.471 (inactive) | -0.412 | -0.266 | -0.933 (inactive) | -1.45 | 0.343 | -4.55 (inactive) | 0.0293 (inactive) | -0.553 (inactive)
O=C1[C@H]2C=C(I)[C@H](C[C@@H]2OCCCCCCO)[C@@]12CO2 | 0.21 | -1.77 (inactive) | -0.394 (inactive) | 0.742 (inactive) | 1.13 (inactive) | -0.473 (inactive) | -0.875 (inactive) | -0.482 (inactive) | -0.658 | -0.109 | -0.0604 (inactive) | 0.77 | 1.09 | -3.09 (inactive) | -0.116 (inactive) | -0.124 (inactive)
Cc1ccc(S[C@]2(C(=O)NCCCN(C)C)CC(=O)N(Cc3ccccc3C(F)(F)F)[C@@H]2c2ccc(CO)cc2I)cc1 | 0.0689 | -4.57 (inactive) | -3.16 (inactive) | -0.168 (inactive) | -0.0065 (inactive) | -1.55 (inactive) | -0.108 (inactive) | -0.65 (inactive) | -1.42 | 0.191 | 0.223 (inactive) | 0.82 | 0.306 | -2.71 (inactive) | 0.0909 (inactive) | 0.675 (inactive)
N#Cc1ccc(C(O)C2C=CC3C(=O)NC(=O)C3N2Nc2ccc(Cl)cc2Cl)cc1 (stereo not drawn) | -1.53 | -14.4 (active) | -1.43 (inactive) | -0.173 (inactive) | 1.26 (inactive) | -0.633 (inactive) | -0.48 (inactive) | -0.413 (inactive) | -1.35 | 0.0856 | 1.42 (inactive) | 0.0653 | 0.684 | -5.63 (inactive) | 0.731 (inactive) | 0.688 (inactive)
COc1ccc(C(=O)Nc2ccc3c(c2)[C@@]2(O[C@H](CCO)[C@@H]([Si](C)(C)c4ccc(OC)cc4)[C@@H]2C)C(=O)N3Cc2ccccc2)cc1 | -2.52 | -1.96 (inactive) | -8.32 (active) | -0.687 (inactive) | 0.249 (inactive) | 2.7 (inactive) | -0.59 (inactive) | -0.927 (inactive) | -5.58 | -0.131 | 0.396 (inactive) | 0.466 | -2.89 | -1.54 (inactive) | 0.0691 (inactive) | 0.518 (inactive)
Cc1ccccc1C(O)C1C=CC2C(=O)N(c3ccccc3)C(=O)C2N1Nc1ccccc1 (stereo not drawn) | -0.341 | -2.84 (inactive) | -0.516 (inactive) | 0.106 (inactive) | 0.956 (inactive) | 0.0725 (inactive) | -0.36 (inactive) | 0.372 (inactive) | -0.0175 | 0.265 | 0.766 (inactive) | 0.889 | -0.189 | -2.86 (inactive) | -1.2 (inactive) | -1.11 (inactive)
C=CCC(OC(C)=O)[C@@H]1[C@@H](N(Cc2cccc3ccccc23)C(=O)Cc2ccc(OC)cc2)c2cc(OCCCO)ccc2N1C(=O)Cc1ccc2ccccc2c1 (stereo partly drawn) | 0.687 | 0.428 (inactive) | 0.504 (inactive) | -0.717 (inactive) | -0.853 (inactive) | -0.372 (inactive) | 0.685 (inactive) | 0.248 (inactive) | 0.4 | 0.141 | -0.559 (inactive) | 0.296 | -1.91 | -2.41 (inactive) | 0.42 (inactive) | 0.512 (inactive)
COc1ccc([Si](C)(C)[C@@H]2[C@@H](CC(=O)N(CCO)Cc3ccccc3)O[C@]3(C(=O)N(Cc4ccc(I)cc4)c4ccccc43)[C@H]2C)cc1 | -1.42 | -0.498 (inactive) | -2.27 (inactive) | 1.07 (inactive) | 1.1 (inactive) | 2.45 (inactive) | -0.318 (inactive) | -0.699 (inactive) | -2.52 | -0.0658 | 1.59 (inactive) | 0.256 | -2.2 | -2.17 (inactive) | -0.168 (inactive) | -0.299 (inactive)
